# Test results published in PubChem BioAssay AID372 (MTDP, 2006).
# Among all 100,000 compounds or so, about 770 (0.77%) were called active. No stated cut-off is given here; in the data, active means inhibition above about 50%; inactive means the rest. Shown is part of a subset that was picked to be rich in actives.
# Target: Gag-Pol polyprotein (Human immunodeficiency virus type 1 group M subtype B (isolate HXB2)) (UniProt P04585)
# Assay: RNase H inhibition, HIV 1 Gag Pol polyprotein, FRET biochemical assay, screening (AID 372)
# Settings: HIV-1 RT RNase H, FRET RNA/DNA substrate fluorescence; at 10 µM; active compounds read high
row,Structure (SMILES),inhibition
1,CCCn1c(O)c(N=NC(=O)C2COc3cc4ccccc4cc3O2)c2ccccc21 (stereo not given),34% (inactive)
2,COc1ccc(C(=O)CSc2nc3sc(C)c(C)c3c(=O)[nH]2)cc1C,44% (inactive)
3,CCOc1cc(C=C2C(=O)NC(=O)NC2=O)ccc1OCc1cccc2ccccc12,43% (inactive)
4,Cc1ccccc1CNC(=O)c1ccc(N(C)S(=O)(=O)c2ccccc2)cc1,0% (inactive)
5,Cc1cc(C)cc(NS(=O)(=O)c2ccc3ccccc3c2)c1,14% (inactive)
6,CCOC(=O)c1c(NC(=O)c2ccc(S(=O)(=O)N3CCCCCC3)cc2)sc2c1CCC2,6% (inactive)
7,COc1cc(Br)cc2c1OC1(C=C2)c2ccccc2-c2ccccc2N1C (stereo not given),50% (active)
8,O=C(N/N=C/c1ccccc1[N+](=O)[O-])c1ccccc1,28% (inactive)
9,COc1ccc(C)cc1NC(=O)C(=O)NCc1ccc(C)cc1,5% (inactive)
10,S=C(Nc1ccccc1)N1CCN(C(=S)Nc2ccccc2)CC1,9% (inactive)
11,COc1ccccc1/C=C1\SC(NC(C)=O)=NC1=O,17% (inactive)
12,CC(CO)(CO)N=Cc1c(O)n(-c2ccccc2)c(=S)[nH]c1=O,0% (inactive)
13,COc1cc(/C=N\NC(=O)CSc2nc3ccccc3o2)ccc1O,25% (inactive)
14,COC(=O)C1=C(C)N(Cc2ccccc2)C(=O)/C1=C\c1ccccc1Cl,51% (active)
15,Cc1cc(C)cc(OCC(=O)Nc2cc(-c3nc4cc(C)cc(C)c4o3)ccc2C)c1,14% (inactive)
16,CCn1c2ccccc2c2ccc(-c3nn(-c4ccccc4)cc3C=O)cc21,11% (inactive)
17,Cc1ccc(N(CC(=O)NCCOc2ccc(F)cc2)S(=O)(=O)c2ccccc2)cc1C,5% (inactive)
18,COc1ccc(N(CC(=O)Nc2cccc(OC)c2)S(=O)(=O)c2ccc(C)cc2)cc1,16% (inactive)
19,COc1cc(OC)cc(C(=O)Nc2ccc3oc(-c4ccc(Cl)c(Cl)c4)nc3c2)c1,56% (active)
20,O=C(N/N=C/c1ccc2ccccc2c1)c1ccc(O)cc1,12% (inactive)
21,O=c1nc(/C=C/c2ccc(-c3ccc([N+](=O)[O-])cc3Cl)o2)cc(C(F)(F)F)[nH]1,20% (inactive)
22,COc1ccc(N2C(=O)/C(=C/c3cccn3-c3ccccc3)C(=O)NC2=S)cc1,54% (active)
23,C=CCc1cccc2cc(C(=O)NNC(=O)CC#N)c(=O)oc12,54% (active)
24,Cc1ccccc1OCC(=O)Nc1ccc2nn(-c3ccccc3)nc2c1,8% (inactive)
25,Cc1ccc(-c2nc3ccccc3s2)cc1NC(=O)COc1ccccc1,10% (inactive)
26,CCOc1cc(/C=C(\C#N)c2nc3ccccc3s2)ccc1O,16% (inactive)
27,O=C(NC(=S)Nc1ccc(-c2nc3ncccc3o2)cc1)c1cccc(F)c1,32% (inactive)

row,Structure (SMILES),inhibition
1,CN(C(=O)c1ccc(Cl)cc1Cl)c1ccccc1,1% (inactive)
2,COc1cccc(C(=O)NC(=S)Nc2ccc3oc(-c4ccccc4Cl)nc3c2)c1,12% (inactive)
3,COc1cc(C=Nc2cccc(Cl)c2C)ccc1OC(C)=O,11% (inactive)
4,CC(C)COc1ccc(/C=C2\SC(=S)NC2=O)c2ccccc12,51% (active)
5,O=C(O)Cn1cc(/C=C2\C(=O)NC(=S)N(c3ccccc3F)C2=O)c2ccccc21,55% (active)
6,COc1cc([N+](=O)[O-])cc(/C=C2\C(=O)NC(=O)N(c3ccc(Cl)cc3)C2=O)c1O,7% (inactive)
7,Cc1sc(NC(=O)COc2ccc(Cl)cc2Cl)c(C(N)=O)c1C,9% (inactive)
8,CCCN1C(=O)/C(=C\c2cccc(Cl)c2)SC1=S,19% (inactive)
9,Cc1ccc(-c2ccc(C=C3C(=O)NC(=O)NC3=O)o2)c([N+](=O)[O-])c1,14% (inactive)
10,Cc1ccc(NC(=S)NC(=O)c2ccccc2F)cc1C,15% (inactive)
11,CCOC(=O)C1=c2s/c(=C\c3ccc(O)c(OCC)c3)c(=O)n2C(N)=C(C#N)C1c1ccc(O)c(OCC)c1 (stereo not given),4% (inactive)
12,O=C(NCCOc1cccc2ccccc12)Nc1cc(F)c(F)cc1Cl,0% (inactive)
13,COc1ccc(C2=C(c3ccc(OC)cc3)C3(c4ccccc4)C(=O)C2(c2ccccc2)C2C(=O)N(c4ccc(Br)cc4)C(=O)C23)cc1 (stereo not given),42% (inactive)
14,Cc1ccc(F)cc1Nc1nnc(-c2cc3c(ccc4ccccc43)oc2=O)s1,5% (inactive)
15,CC(C)(C)c1cc(CCC(=O)NCCN2C(=O)c3ccccc3C2=O)cc(C(C)(C)C)c1O,2% (inactive)
16,Cc1cccc(OCCCOc2cccc(/C=c3\sc4nc5ccccc5n4c3=O)c2)c1,3% (inactive)
17,Cc1cc(C)nc(SCC(=O)N/N=C/c2c(Cl)cccc2Cl)n1,20% (inactive)
18,CCOc1ccc(C(=O)NC(=S)Nc2cc(-c3nc4ccc(C)cc4o3)ccc2Cl)cc1,29% (inactive)
19,CCOc1ccc(-n2c(O)c(C3=c4cc(Br)ccc4=NC3=O)sc2=S)cc1,9% (inactive)
20,COc1cc([N+](=O)[O-])ccc1NC(=O)c1cc2ccccc2cc1OC,53% (active)
21,N=C1S/C(=C\c2ccc3c(c2)OCO3)C(=O)N1c1ccc(F)cc1,43% (inactive)
22,O=C1c2ccccc2C(=O)N1CCc1nc2ccccc2c(=O)n1-c1ccccn1,61% (active)
23,COc1ccc(Cl)cc1C(=O)Nc1cccc(-c2nc3ncccc3o2)c1C,3% (inactive)
24,CCOc1ccc(N2C(=O)NC(=O)/C(=C\c3ccc(Br)o3)C2=O)cc1,1% (inactive)
25,CC1CCN(C2(O)C(=O)Nc3ccc(Br)cc32)CC1 (stereo not given),14% (inactive)
26,Nc1nc(CN2C(=O)c3ccccc3C2=O)cs1,2% (inactive)
27,CCCCNCCOc1ccccc1OCC,12% (inactive)

row,Structure (SMILES),inhibition
1,CCOc1ccc(NC(=O)CC2S/C(=N\N=C(/C)c3ccc(F)cc3)NC2=O)cc1 (stereo not given),6% (inactive)
2,CC(=O)c1cccc(NC(=O)c2ccc(OC3CSC3)cc2)c1,8% (inactive)
3,CN(CCO)c1nc(-c2ccccc2)c2cc(Cl)ccc2n1,50% (active)
4,CCC(=O)N(Cc1ccco1)C1CC(=O)N(c2ccccc2)C1=O (stereo not given),0% (inactive)
5,COc1ccc(C(=O)NC(=S)Nc2ccc3oc(-c4ccc(Cl)cc4)nc3c2)cc1[N+](=O)[O-],44% (inactive)
6,CCN(CC)c1ccc(/C=N/NC(=O)CCC(=O)Nc2cccc(Cl)c2C)c(O)c1,6% (inactive)
7,O=C(N/N=C/c1cccc(O)c1O)c1ccc(O)cc1,32% (inactive)
8,Nc1c(Cl)cc2c(c1Oc1ccccc1)C(=O)c1ccccc1C2=O,8% (inactive)
9,Cc1csc(NC(=O)C2CC3CCC2C3)n1 (stereo not given),4% (inactive)
10,O=C1NC(=O)N(c2ccccc2)C(=O)/C1=C\c1ccc(-c2ccc([N+](=O)[O-])cc2)o1,7% (inactive)
11,CC(C)(Cc1ccc(O)cc1)NC(=O)Cc1ccccc1,6% (inactive)
12,O=[N+]([O-])c1ccc2nc3c([nH]c4ccccc43)c(Cl)c2c1,58% (active)
13,O=S(=O)(Oc1ccccc1/C=N/NC(=S)Nc1ccccc1)c1ccccc1,52% (active)
14,Cc1cc(=O)oc2cc(OC(=O)CCCOc3ccc(Cl)cc3Cl)ccc12,18% (inactive)
15,CCCCn1c(/N=C/c2nc3ccccc3n2C)nc2ccccc21,5% (inactive)
16,CC(=O)Nc1ccc(S(=O)(=O)Oc2cccc(/C=C3\SC(=S)NC3=O)c2)cc1,8% (inactive)
17,O=C(N/N=C/c1cc(Cl)cc([N+](=O)[O-])c1O)/C(=C/C=C/c1ccccc1)NC(=O)c1ccccc1,19% (inactive)
18,O=C1NC(=S)S/C1=C\c1cc([N+](=O)[O-])ccc1OCCOc1ccccc1Cl,55% (active)
19,Cc1ccc2nc(-c3ccc(NC(=S)NC(=O)c4cccc(F)c4)cc3)sc2c1,56% (active)
20,CCOC(=O)C1=C(C)N=c2s/c(=C\c3ccc(Br)cc3)c(=O)n2C1c1ccc(OC)c(OC)c1 (stereo not given),0% (inactive)
21,CCCCCCCC(=O)NNC(=O)c1cccs1,0% (inactive)
22,c1ccc(Nc2nc(-c3ccccc3)[n+](-c3ccccc3)s2)cc1,30% (inactive)
23,CCn1c(NC(=O)c2ccc(Cl)cc2)nc2ccccc21,4% (inactive)
24,Cc1ccc(-c2n[nH]c(=S)n2N=Cc2ccc(Cl)c(Cl)c2)cc1,18% (inactive)
25,N#Cc1c(-c2cccc(Br)c2)c(C#N)c2nc3ccccc3n2c1N,9% (inactive)
26,O=C(Cn1cc(/C=C2/C(=O)NC(=O)N(c3cccc(Cl)c3)C2=O)c2ccccc21)Nc1ccccc1,32% (inactive)
27,Cc1ccc(C(=O)Nc2ccc(Cc3ccncc3)cc2)cc1[N+](=O)[O-],5% (inactive)

row,Structure (SMILES),inhibition
1,CC1=NN(c2ccc(S(N)(=O)=O)cc2)C(=O)/C1=C\c1ccc(-c2ccc(Cl)c([N+](=O)[O-])c2)o1,80% (active)
2,NC(=O)c1ccccc1NC(=O)c1sc2ccccc2c1Cl,0% (inactive)
3,O=C1NC(=O)N(Cc2ccco2)C(=O)/C1=C\c1ccc(-c2ccc(Cl)c([N+](=O)[O-])c2)o1,35% (inactive)
4,O=C(Cn1cc(/C=C2/C(=O)NC(=O)N(c3ccc(Cl)cc3)C2=O)c2ccccc21)Nc1ccccc1,11% (inactive)
5,O=C(Nc1ccc(-c2nc3ccccc3o2)cc1)c1ccc2ccccc2c1,43% (inactive)
6,Oc1c(Br)cc(Br)cc1/C=N/Nc1nnc2c(n1)[nH]c1ccccc12,2% (inactive)
7,CN1C(=O)/C(=C\c2cccc(OCc3ccc(Cl)cc3Cl)c2)SC1=S,11% (inactive)
8,O=C1N=c2ccc(Br)cc2=C1c1sc(=S)n(-c2ccc(Cl)cc2)c1O,51% (active)
9,COc1cccc(OCCCOc2ccccc2[N+](=O)[O-])c1,14% (inactive)
10,CCOc1ccc(/C=C2\C(=O)NC(=O)N(c3cc(C(F)(F)F)ccc3Cl)C2=O)cc1OC,11% (inactive)
11,CCc1ccc(NC(=O)C(=O)NCCc2ccc(F)cc2)cc1,12% (inactive)
12,CCOC(=O)c1c(NC(=O)COc2ccc(Cl)cc2C)sc(C(N)=O)c1C,12% (inactive)
13,C=CCc1cccc2cc(C(=O)Nc3ccc(Cl)c(Cl)c3)c(=O)oc12,62% (active)
14,CCOc1ccccc1N(CC(=O)N/N=C(\C)c1cccc(NC(=O)c2ccccc2)c1)S(=O)(=O)c1ccccc1,5% (inactive)
15,Cc1nc2ccccn2c1-c1csc(Nc2ccc([N+](=O)[O-])cc2)n1,14% (inactive)
16,Cc1ccc(-c2nc3cc(NC(=O)c4ccc([N+](=O)[O-])o4)ccc3o2)cc1Br,54% (active)
17,CCc1cc(CC)c(Cc2c(CC)cc(CC)c(/C=N/NC(N)=O)c2CC)c(CC)c1/C=N/NC(N)=O,50% (active)
18,O=C(CN1CCSCC1)N/N=C/c1ccc(-c2ccccc2)cc1,7% (inactive)
19,O=c1[nH]c(=S)n(-c2ccccc2)c(O)c1/C=C1\C=Nc2ccccc21,56% (active)
20,Cc1ccccc1C(=O)NC(=S)Nc1cc(-c2nc3ccccc3o2)ccc1Cl,53% (active)
21,O=C(COc1ccccc1Cl)NNC(=O)c1cc2ccccc2cc1O,6% (inactive)
22,CC(=O)C1C(=O)c2cc([N+](=O)[O-])ccc2C1=Nc1ccc(Br)cc1 (stereo not given),6% (inactive)
23,N#C/C(=C/c1ccc(Cl)cc1)C(=O)Nc1ccc(Cl)cc1,3% (inactive)
24,O=C(CCSc1nc2ccccc2s1)Nc1ccccc1C(F)(F)F,13% (inactive)
